Reference: PubChem BioAssay (NCI)
Where “and” joins values, the source holds several entries; their conditions need not be identical. Equal entries are not always repeated. The panel holds about 83,000 compounds, 20% with a hit somewhere; the sample as a whole holds those more often.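 Method: cells in 96-well plates; compound added at one concentration; 48 h incubation; percent growth measured; values under 10 scored active.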 Calls of active or inactive are those of the source.

Assays:
Assay in all cases: NCI-60 one-dose screen, 48 h (100 = growth as untreated, 0 = no growth, -100 = all killed)
Conditions in all cases: 10 µM unless noted
EKVX NSCLC = test system: EKVX NSCLC
SN12C renal = test system: SN12C renal
UO-31 renal = test system: UO-31 renal
TK-10 renal = test system: TK-10 renal
ACHN renal = test system: ACHN renal
CAKI-1 renal = test system: CAKI-1 renal
A498 renal = test system: A498 renal
MOLT-4 leukemia = test system: MOLT-4 leukemia
SR leukemia = test system: SR leukemia
RPMI-8226 leukemia = test system: RPMI-8226 leukemia
OVCAR-8 ovarian = test system: OVCAR-8 ovarian
OVCAR-5 ovarian = test system: OVCAR-5 ovarian
OVCAR-4 ovarian = test system: OVCAR-4 ovarian
SK-OV-3 ovarian = test system: SK-OV-3 ovarian
IGROV1 ovarian = test system: IGROV1 ovarian
OVCAR-3 ovarian = test system: OVCAR-3 ovarian
HS 578T breast = test system: HS 578T breast
NCI/ADR-RES ovarian = test system: NCI/ADR-RES ovarian
CCRF-CEM leukemia = test system: CCRF-CEM leukemia

Measured: growth

N#C/C(=C\c1ccccc1Cl)c1cc2ccccc2[nH]1
inactive: EKVX NSCLC 77.1% | SN12C renal 92.4% | UO-31 renal 69.7% | TK-10 renal 130% | ACHN renal 84.7% | CAKI-1 renal 73.1% | A498 renal 98.6% | MOLT-4 leukemia 77.1% | SR leukemia 60% | RPMI-8226 leukemia 77.1% | OVCAR-8 ovarian 96.4% | OVCAR-5 ovarian 95.8% | OVCAR-4 ovarian 96.4% | SK-OV-3 ovarian 76.3% | IGROV1 ovarian 84.7% | OVCAR-3 ovarian 101% | HS 578T breast 92.9% | NCI/ADR-RES ovarian 95.5%

Nc1ccc(-c2ccc(N)c(Br)c2)cc1Br
inactive: EKVX NSCLC 59% | SN12C renal 45.7% | UO-31 renal 35% | TK-10 renal 75.6% | ACHN renal 76.5% | CAKI-1 renal 50.3% | A498 renal 74.5% | CCRF-CEM leukemia 19.6% | MOLT-4 leukemia 27.2% | SR leukemia 20.7% | RPMI-8226 leukemia 29% | OVCAR-8 ovarian 59.2% | OVCAR-5 ovarian 63% | OVCAR-4 ovarian 75.5% | SK-OV-3 ovarian 64.4% | IGROV1 ovarian 47% | OVCAR-3 ovarian 51.4% | HS 578T breast 79.5% | NCI/ADR-RES ovarian 29.2%

CC(=O)N1N=C(c2ccc(F)cc2)CC1c1sc(N(C)Cc2ccccc2)nc1Cl (stereo unspecified)
inactive: EKVX NSCLC 87.4% | SN12C renal 106% | UO-31 renal 74.6% | TK-10 renal 112% | ACHN renal 102% | CAKI-1 renal 83.9% | CCRF-CEM leukemia 96.4% | MOLT-4 leukemia 99.7% | SR leukemia 94.6% | RPMI-8226 leukemia 75.2% | OVCAR-8 ovarian 105% | OVCAR-5 ovarian 109% | OVCAR-4 ovarian 88.7% | SK-OV-3 ovarian 101% | IGROV1 ovarian 96% | OVCAR-3 ovarian 101% | HS 578T breast 109% | NCI/ADR-RES ovarian 92%

Clc1nccc2c(-c3csc(-c4c[nH]c5ccc(Br)cc45)n3)c[nH]c12
active: UO-31 renal 9.83% | ACHN renal 6.55% | A498 renal -1.69% | SR leukemia 6.34%
inactive: EKVX NSCLC 42.5% | SN12C renal 54% | TK-10 renal 28.6% | CAKI-1 renal 32.9% | CCRF-CEM leukemia 20.1% | MOLT-4 leukemia 22% | RPMI-8226 leukemia 44.9% | OVCAR-8 ovarian 33.4% | OVCAR-5 ovarian 60.1% | OVCAR-4 ovarian 48.2% | SK-OV-3 ovarian 27% | IGROV1 ovarian 44.3% | OVCAR-3 ovarian 62.5% | HS 578T breast 30.7% | NCI/ADR-RES ovarian 31.3%

CN1C(=O)/C(=C/c2ccc(C(=O)Nc3ncc(Cc4ccccc4Cl)s3)cc2)SC1=S
inactive: EKVX NSCLC 75.6% | SN12C renal 68.6% | UO-31 renal 63.5% | TK-10 renal 83.6% | ACHN renal 52.1% | CAKI-1 renal 34.1% | A498 renal 60.7% | CCRF-CEM leukemia 73.7% | MOLT-4 leukemia 82.1% | SR leukemia 35.7% | RPMI-8226 leukemia 73.3% | OVCAR-8 ovarian 79.3% | OVCAR-5 ovarian 70.5% | OVCAR-4 ovarian 69.6% | SK-OV-3 ovarian 80.5% | IGROV1 ovarian 78.8% | OVCAR-3 ovarian 93.3% | HS 578T breast 65.8% | NCI/ADR-RES ovarian 71.6%

O=C(Nc1ncc(Cc2cccc(C(F)(F)F)c2)s1)c1ccc(-n2cnnn2)cc1
inactive: EKVX NSCLC 40.2% | SN12C renal 79.9% | UO-31 renal 48.3% | TK-10 renal 50.4% | ACHN renal 32% | CAKI-1 renal 30.1% | A498 renal 54.7% | CCRF-CEM leukemia 55.3% | MOLT-4 leukemia 39.4% | SR leukemia 61.2% | OVCAR-8 ovarian 58.5% | OVCAR-5 ovarian 74.2% | OVCAR-4 ovarian 33.6% | SK-OV-3 ovarian 86.4% | IGROV1 ovarian 74.6% | OVCAR-3 ovarian 72.1% | HS 578T breast 79.3% | NCI/ADR-RES ovarian 35.9%

O=C1C(c2c[nH]c3ccccc23)=C(c2coc3cc(Br)ccc23)C(=O)N1O
inactive: EKVX NSCLC 84.3% | SN12C renal 97.9% | UO-31 renal 73.4% | TK-10 renal 137% | ACHN renal 110% | CAKI-1 renal 100% | A498 renal 54.4% | CCRF-CEM leukemia 89.4% | MOLT-4 leukemia 98.9% | SR leukemia 90.5% | RPMI-8226 leukemia 89.8% | OVCAR-8 ovarian 106% | OVCAR-5 ovarian 105% | OVCAR-4 ovarian 115% | SK-OV-3 ovarian 98.8% | IGROV1 ovarian 85.2% | OVCAR-3 ovarian 102% | HS 578T breast 94.5% | NCI/ADR-RES ovarian 105%

COc1c(NC=O)c2c(c([N+](=O)[O-])c1OC)C(=O)OC2
inactive: EKVX NSCLC 110% and 85.7% | SN12C renal 92.1% and 94.8% | UO-31 renal 80.2% | TK-10 renal 114% and 111% | ACHN renal 130% and 112% | CAKI-1 renal 105% and 89.1% | A498 renal 111% | MOLT-4 leukemia 67.9% and 115% | SR leukemia 86.9% | RPMI-8226 leukemia 78% and 96.5% | OVCAR-8 ovarian 101% and 109% | OVCAR-5 ovarian 120% and 99.7% | OVCAR-4 ovarian 103% | SK-OV-3 ovarian 107% and 108% | IGROV1 ovarian 103% | OVCAR-3 ovarian 115% | HS 578T breast 109% and 86.8% | NCI/ADR-RES ovarian 117% and 108%
91.5% (inactive) and 3.53% (active): CCRF-CEM leukemia

Cc1ccc(Cc2cnc(NC(=O)c3cc(C)oc3C)s2)cc1
inactive: EKVX NSCLC 57.4% | SN12C renal 86.9% | UO-31 renal 61.2% | TK-10 renal 63.6% | ACHN renal 70.4% | CAKI-1 renal 38.4% | A498 renal 84.4% | CCRF-CEM leukemia 70.8% | MOLT-4 leukemia 60.2% | SR leukemia 29.7% | RPMI-8226 leukemia 73.6% | OVCAR-8 ovarian 87.7% | OVCAR-5 ovarian 67.6% | OVCAR-4 ovarian 70.2% | SK-OV-3 ovarian 84.3% | IGROV1 ovarian 62% | OVCAR-3 ovarian 81.4% | HS 578T breast 82.9% | NCI/ADR-RES ovarian 67.4%

COc1ccc(Cl)cc1Nc1nc(C(F)(F)F)ccc1C(=O)N/N=C/c1ccc(N(C)C)cc1
inactive: EKVX NSCLC 121% | SN12C renal 98.2% | UO-31 renal 98.3% | TK-10 renal 95.9% | ACHN renal 96.6% | CAKI-1 renal 116% | A498 renal 109% | MOLT-4 leukemia 90.4% | RPMI-8226 leukemia 108% | OVCAR-8 ovarian 99.8% | OVCAR-5 ovarian 79.5% | OVCAR-4 ovarian 87.1% | SK-OV-3 ovarian 11.8% | IGROV1 ovarian 96.4% | OVCAR-3 ovarian 147% | HS 578T breast 101% | NCI/ADR-RES ovarian 90%
active: CCRF-CEM leukemia -17.6% | SR leukemia 7.32%

O=C1c2cccc3cccc(c23)C(=O)N1N1C(=O)c2cccc3c(N4CCNCC4)ccc(c23)C1=O
active: SR leukemia -6.4%
inactive: EKVX NSCLC 97.9% | SN12C renal 89.8% | UO-31 renal 71.6% | TK-10 renal 113% | ACHN renal 87.8% | CAKI-1 renal 92.4% | A498 renal 75.1% | CCRF-CEM leukemia 19.5% | MOLT-4 leukemia 61.5% | RPMI-8226 leukemia 68.8% | OVCAR-8 ovarian 82.6% | OVCAR-5 ovarian 121% | OVCAR-4 ovarian 116% | SK-OV-3 ovarian 104% | IGROV1 ovarian 91.2% | OVCAR-3 ovarian 101% | HS 578T breast 85.9% | NCI/ADR-RES ovarian 82.6%

CSc1nnc(-c2cc3c([nH]c4ccccc43)c(-c3cccc(O)c3)n2)n1-c1ccc(C)cc1
inactive: EKVX NSCLC 70.4% | UO-31 renal 41.5% | TK-10 renal 35.5% | ACHN renal 32.3% | CAKI-1 renal 48.3% | A498 renal 30.6% | CCRF-CEM leukemia 12.2% | MOLT-4 leukemia 17.4% | RPMI-8226 leukemia 19.3% | OVCAR-8 ovarian 34.8% | OVCAR-5 ovarian 72.6% | OVCAR-4 ovarian 54.1% | SK-OV-3 ovarian 42% | IGROV1 ovarian 51% | HS 578T breast 37.3% | NCI/ADR-RES ovarian 43.1%
active: SR leukemia 5.99% | OVCAR-3 ovarian 1.33%

CCNC(=O)Oc1ccc(/C(=C(/C)Cc2ccc(OC)cc2)c2ccc(OCCN(CC)CC)cc2)cc1
inactive: EKVX NSCLC 69.6% | SN12C renal 68.6% | UO-31 renal 43.1% | TK-10 renal 65.9% | ACHN renal 81.5% | CAKI-1 renal 61.4% | A498 renal 80% | CCRF-CEM leukemia 35.6% | MOLT-4 leukemia 14.7% | OVCAR-8 ovarian 74.8% | OVCAR-5 ovarian 89.9% | OVCAR-4 ovarian 69.4% | SK-OV-3 ovarian 88.6% | IGROV1 ovarian 74.7% | OVCAR-3 ovarian 50.7% | HS 578T breast 45.9% | NCI/ADR-RES ovarian 78.1%
active: SR leukemia -55.3% | RPMI-8226 leukemia -14.8%

COC1=CC(=O)C(OC)=C(O)C1=O
inactive: EKVX NSCLC 98.1% | SN12C renal 98.2% | UO-31 renal 93.1% | TK-10 renal 105% | ACHN renal 98.2% | CAKI-1 renal 93.9% | A498 renal 106% | CCRF-CEM leukemia 108% | MOLT-4 leukemia 107% | SR leukemia 107% | RPMI-8226 leukemia 110% | OVCAR-8 ovarian 103% | OVCAR-5 ovarian 95.2% | OVCAR-4 ovarian 90.8% | SK-OV-3 ovarian 91% | IGROV1 ovarian 103% | OVCAR-3 ovarian 105% | HS 578T breast 113% | NCI/ADR-RES ovarian 101%

O=C(/C=C/c1cccs1)Nc1ncc(Cc2ccc(Cl)c(Cl)c2)s1
inactive: EKVX NSCLC 57.8% | SN12C renal 79.8% | UO-31 renal 49.6% | TK-10 renal 61.5% | ACHN renal 36.4% | CAKI-1 renal 23.8% | A498 renal 57.1% | CCRF-CEM leukemia 68% | MOLT-4 leukemia 51.4% | SR leukemia 32.7% | RPMI-8226 leukemia 78.1% | OVCAR-8 ovarian 72.7% | OVCAR-5 ovarian 74.1% | OVCAR-4 ovarian 66.6% | SK-OV-3 ovarian 68.8% | IGROV1 ovarian 64.1% | OVCAR-3 ovarian 40.4% | HS 578T breast 62.4% | NCI/ADR-RES ovarian 60.3%
